Results with a measured potency or affinity are listed apart. Calls of active or inactive are those of the source.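 The calls were made as follows: active = every repeat test judged active, meaning a falling signal with potency within twice the top valid dose; inconclusive = repeat tests disagree on the call; inactive = every repeat test inactive, including signal moving upward.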
target: Cyclin-dependent kinase 2 (Homo sapiens) (UniProt P24941); test: inhibition of human CDK2/cyclin A – biochemical, cherry-picked samples, selectivity assay for Dyrk1A inhibitor project, dose response (AID 602127); settings: ADP-Glo luminescence, 60 min; series mostly up to 10 µM

outcome, inactive:
CCOC(=O)c1ccc(-c2ccc3ncnc(N(C)Cc4sccc4C)c3c2)o1
O=C(Nc1nc(-c2ccncc2)cs1)c1ccco1
Cc1nc(CN(C)c2ncnc3ccc(-c4ccc5c(c4)OCO5)cc23)cs1
CC(=O)Nc1ccc(Nc2cc(C)nc3c(-c4ccccc4)cnn23)cc1
Clc1ccc(CNc2nccc(-c3ccc4c(c3)OCCO4)n2)cc1Cl
Clc1ccc(CNc2nccc(-c3ccc4cn[nH]c4c3)n2)cc1Cl
c1nc(NCC2CCCC2)c2cc(-c3ccc4c(c3)OCO4)ccc2n1
COc1cccc(Nc2ncnc3sc(C)cc23)c1
Cc1ccsc1CN(C)c1ncnc2ccc(-c3ccc(CO)o3)cc12
Clc1ccc(CNc2ncncc2-c2ccc3c(c2)OCO3)cc1
CC(=O)Nc1cccc(NC(=O)c2cc3ccccc3o2)c1
Cc1nc(CNc2ncnc3ccc(-c4ccc5c(c4)OCO5)cc23)cs1
c1cncc(CNc2cc(-c3ccc4c(c3)OCO4)ncn2)c1
CN(Cc1cccs1)c1ncnc2ccc(-c3ccc4c(c3)OCO4)cc12
c1cncc(CNc2ccnc(-c3ccc4cn[nH]c4c3)n2)c1
CCOC(=O)c1ccc2ncc(C(=O)OCC)c(Nc3ccc(N4CCOCC4)cc3)c2c1
COc1ccc(-c2nccc(NCc3ccc(C)cc3)n2)cc1
O=C(COc1ccccc1)Nc1cccc(-c2cn3cccnc3n2)c1
Cc1nc(NC(=O)c2ccccc2)sc1-c1csc(N)n1
COc1ccc2c(Cl)c(C(=O)NCc3ccco3)sc2c1
Clc1cc(Cl)cc(CNc2ncncc2-c2ccc3c(c2)OCO3)c1
CCCNc1ncnc2ccc(-c3ccc4c(c3)OCO4)cc12
Clc1cc(Cl)cc(CNc2cc(-c3ccc4c(c3)OCO4)ncn2)c1
O=C(Nc1nc2ccc(Cl)cc2s1)C1CCCO1 (stereo unspecified)
c1cc(-c2ccc3c(c2)OCO3)nc(Nc2ccc3c(c2)OCO3)n1
CN(C)c1ccc(-c2nccc(NCc3cccs3)n2)cc1
c1cncc(-c2nc(NCc3ccco3)c3ccccc3n2)c1
Fc1c(-c2ccc3ncnc(NCc4cccs4)c3c2)ccc2c1OCO2
COc1ccc(-c2[nH]ncc2-c2ccc3c(c2)OCCO3)c(O)c1
CC(Nc1nc(-c2cccnc2)nc2ccccc12)c1ccc(F)cc1 (stereo unspecified)
COc1cccc(NC(=O)c2sc(NC(=O)c3ccncc3)nc2C)c1

From PubChem BioAssay AID602127 (Broad Institute, 2011)
